Out of some 4,800 compounds screened, about 410 (8.5%) showed an effect of 50% or more. Many of the other results were omitted from the sample, so strong results are more common in it than they were.
tested on: Plasmodium falciparum; assay: Confirmatory screen in NF54 pLDH assay, in single point, at 2uM, 72h; format: functional, Erythrocyte; conditions: timepoint 72 hour

SMILES	% Inhibition [%]
COc1ccccc1Cn1cnc2c1c(=O)n(C1CCCCC1)c(=O)n2-c1ccccc1Cl	90
O=C(Nc1ncc(Cc2ccc(Cl)c(C(F)(F)F)c2)s1)c1ccc2nnsc2c1	10
COc1cccc(C(=O)C[n+]2cc(-c3ccc(Br)cc3)n(C)c2N)c1	4
CNC(=O)[C@@H]1C[C@H](NCc2cc(OC)c(OC)c(OC)c2)CN1CC(c1ccccc1)c1ccccc1	50
Cn1cc(-c2ccc(Cl)cc2)c2ncn(CC(=O)Nc3cccc(Cl)c3)c(=O)c21	-1
Cc1cc(Cn2c(=O)n(Cc3ccccc3)c3ccncc32)on1	7
CC1CCC(c2noc([C@H]3CCO[C@@H]3c3cncc(Br)c3)n2)CC1 (stereo partly drawn)	59
O=C(Nc1onc2c1CCC2)c1ccc2ccccc2c1	41
O=C(NCCC1=CCOCC1)c1cnc2ccccn12	-2
O=C1Nc2ccc(Br)cc2C1=O	13
O=S(=O)(NC1CC(c2ccc(F)c(Cl)c2)C1)C1CC1 (stereo not drawn)	7
Cc1nn(CCOc2ccccc2)c(=O)n1-c1ccc(C(C)C)cc1	14
Cc1ccc(C(=O)N2CC(n3cnnc3C)C2)cc1F	-17
COc1ccccc1CNCCNC(=O)c1ccncc1	9
COc1ccc(CCNc2nc(-c3ccc(OC)cc3F)c3c(N)n(-c4ccc(Cl)cc4)nc3n2)cc1	40
CCn1ncc(NC(=O)c2cc(-c3ccccc3)on2)c1C	-19
COc1ccc(-n2nc(C(=O)N3CCN(c4ncccn4)CC3)c(=O)cc2OC)cc1	-29
CCCCCc1c(C)nc2[nH]n(-c3ccccc3)c(=O)c2c1O	-22
Cc1cc(C(=O)Nc2ccc3ccccc3c2)co1	-3
CNC[C@H]1CCCN1C(=O)c1ccc(-c2noc(C(F)(F)F)n2)cc1	12
CC(C)(C)CC(=O)Nc1ccc2c(c1)C(N1CCCCC1)=Nc1ccccc1O2	-4
C[C@H](OC1CCCCCC1)C(=O)Nc1nc(C(N)=O)cs1	-11
COc1ccc(-c2cc(C(=O)N[C@H]3CCN(c4ccc(=O)[nH]n4)C3)c(C)n2C)cc1	58
Cc1cnn(CC(=O)N2CCC[C@@H]2CCc2ncc(C)n2CC2CC2)c1	-20
Cc1cc2nc(C)c(=O)n(Cc3ccc(C(=O)NCc4ccco4)cc3)c2cc1C	8

SMILES	% Inhibition [%]
COc1ccc(CCNC(=O)CCCC(=O)NCc2ccccc2)cc1OC	-14
COc1ccc(CN(Cc2ccncc2)CC2CCN(C3CCN(C)CC3)CC2)c(F)c1	93
Cc1cc(N)nc(Nc2ccc(Nc3ccccc3)cc2)n1	97
Cn1cc(-c2csc(NC(=O)c3ccc4[nH]cnc4c3)n2)cn1	7
CN(C)c1ccc(CNC2CCCCCC2)cc1	-13
CCn1ncc(-c2cc(C(F)(F)F)c3c(C(C)C)nn(-c4ccc(F)cc4)c3n2)c1C	-1
CCc1ccc(-n2c(=O)[nH]c3nc(N4CCN(c5ccccc5F)CC4)ncc3c2=O)cc1	-25
COc1ccc2ccccc2c1C(=O)Nc1ccc(N2CCN(C)CC2)c(Cl)c1	4
CC[C@](O)(C(=O)N(C)Cc1ncon1)c1cccc(Cl)c1	-13
CCC(=O)N1CCc2sc(S(=O)(=O)N3CCN(c4cc(C)ccc4C)CC3)cc2C1	38
CCC1(CC)CCC(NC(=O)[C@@H]2CCCCC(=O)N2)CC1	-14
COc1ccc2nc(C(F)(F)F)nc(N3CCNC(=O)CCN(C(=O)C(F)=C4CCCC4)CC3)c2c1	14
Fc1cccc(F)c1-n1c(CN2CCCCC2)csc1=S	-5
COc1cccc(NC(=O)Cn2c(=O)n(C)c(=O)c3sc(N4CCCC4)nc32)c1	1
O=C(NC1CCN(Cc2ccco2)CC1)c1ccco1	-2
Cc1nn(C)c(N)c1C(=O)N(C1CCC1)C1CCC1	-16
Cc1nc(N)nc(C)c1C(=O)Nc1ccc(Nc2ncccn2)cc1	36
O=S(=O)(c1ccc(Br)o1)N1CCCC[C@H]1c1ncc[nH]1	-20
Cn1cc(C(=O)c2nc(-c3ccccc3Cl)no2)cn1	-5
CCNC(=O)C(=O)NCc1ccc(OC)cc1	-20
CCOC(=O)Oc1c(OC)cc(C(=O)Nc2ccc3c(c2)sc(=O)n3C)cc1OC	15
O=C1C2ON(c3ccccc3)C(c3ccncc3)C2C(=O)N1c1ccc2ccccc2c1 (stereo not drawn)	8
Cc1cc(C)c(NC(=O)CN(C)C(=O)NCc2ccco2)c(C)c1	-8
CCC(C)NCC(O)Cn1c(-c2ccccc2)c(-c2ccccc2)c2cc(C)ccc21 (stereo not drawn)	92
O=C(Nc1ccc(OC(F)F)cc1)c1cc(C2CC2)nc2c1c(C1CC1)nn2-c1ccccc1	-5

SMILES	% Inhibition [%]
COc1cccc([C@H]2CC(=O)Nc3c2cnn3C)c1	-11
Cc1ccccc1C(=O)N(Cc1cccc(F)c1)c1ccc(CC(=O)NCCN2CCCCC2)cc1	39
Cn1cc2c(n1)CCC[C@@H]2NC(=O)c1cccc(C(=O)NC2CC2)c1	0
COC(=O)c1ncn2c1C(=O)N(Cc1ccccc1OC)[C@](C)(C(=O)NC1CCCCC1)C2	11
Cc1cccc(C)c1NC(=O)c1cc(-c2cccc3ccccc23)[nH]n1	11
COc1ccc(C(=O)n2nc(Nc3ccccc3Cl)cc2Nc2ccccc2Cl)cc1	12
Cc1cc(CN2C(=O)N[C@@]3(CCCCc4ccccc43)C2=O)no1	6
COc1ccc(OC)c(NC(=O)CN2CCc3[nH]c4ccc(F)cc4c(=O)c3C2)c1	83
Cc1ccc(S(=O)(=O)N2CC[C@H](CC(=O)NCc3ccccc3)C2)c(C)c1	-22
NC(=O)C1CCN(CCC(=O)N2CCc3cc4ccc3[C@@H]2c2cccc(c2)OCCCNC(=O)c2cc(ccc2O)O4)CC1	93
Cc1ccc(N2C[C@@H](c3nnc(NC(=O)Cc4ccc(Cl)cc4)o3)CC2=O)cc1	-18
COCc1ncc(-c2noc(C3CC4CCC3C4)n2)c(N)n1 (stereo not drawn)	-14
Cc1ccc(S(=O)(=O)Nc2ccccc2-c2nnc(-c3c(NS(=O)(=O)c4ccc(C)cc4)ccc4ccccc34)o2)cc1	-13
CCC(=O)N1CCN(c2cc(Nc3ccc(C)cc3)nc(C)n2)CC1	-1
Nc1nccnc1C(=O)Nc1c(-c2ccccc2)ncn1C1CC1	3
Cc1ncccc1C(=O)NCCc1csc(-c2ccccc2)n1	-19
C[n+]1ccccc1/C=C/c1c[nH]c2ccccc12	81
Cc1cnc(CC[C@H]2CCCN2C(=O)CCCc2ccccc2)n1C	10
Cc1cc(C)cc(NC(=O)Cc2nc(C)c(C(=O)NCc3ccccc3)s2)c1	5
CC1CCC(N2CC(C(=O)N(C3CC3)C(C)C(C)C)CC2=O)CC1 (stereo not drawn)	1
Cc1ccc(C(=O)N(Cc2cccc(F)c2)c2ccc(CC(=O)N[C@@H](C)c3ccccc3)cc2)cc1	89
COC(=O)c1cc(S(=O)(=O)NCCc2csc(C)n2)cc(F)c1F	-8
O=C(CN1N=C(C(=O)Nc2ccccc2)CCC1=O)Nc1ccc(OC(F)(F)F)cc1	-8
O=C(Nc1nccnc1C(=O)O)c1ccc(Cl)cc1	14
Cc1cc(Br)cc(N[C@H](c2cccnc2)c2ncc[nH]2)c1	6

SMILES	% Inhibition [%]
CN(C)c1ccc(C2OCC3(CCC4(COC(c5ccc(N(C)C)cc5)OC4)O3)CO2)cc1 (stereo not drawn)	-5
Cc1cccc(CN(Cc2cccc(C)n2)C[C@H]2CCCCO2)n1	90
O=C(Nc1ccc2c(c1)c1cc(Br)ccc1n2Cc1ccccc1)c1ccccc1	6
O=C1CCc2cc(N[C@@H](C(=O)N3CCCC3)c3ccccc3)ccc2N1	5
COc1ccc(-n2nc(C)c3c2NC(=O)C[C@@H]3c2ccccc2OCC(C)C)nn1	-1
COc1ccc(-c2c[n+](-c3ccc(Cl)cc3)c3n2CCCCC3)cc1	57
Brc1cc(Br)c2nc(-c3cnccn3)ccc2c1	14
O=C(NCC1CCOCC1)c1ccc2n[nH]c(=O)n2c1	6
O=C(CN1CCOCC1)Nc1ccc(N2CCOCC2)c(F)c1	-8
O=C(Cc1ccc(N(Cc2cccc(F)c2)C(=O)C2CCCC2)cc1)NCCN1CCCCC1	43
COc1ccc(Nc2nnc(-c3ccc(NC(=O)C(=O)NCCCn4ccnc4)cc3)s2)cc1	76
COc1ccc(-c2nccn3cc(C(=O)N4CCCCCC4)nc23)cc1	4
Cc1ocnc1C(=O)N[C@H]1CCN(c2ccc(Cl)c(F)c2)C1=O	7
COc1ccc(S(=O)(=O)N2CCN(S(=O)(=O)c3ccc(OC)cc3)C2)cc1	-2
Cc1cc(C)nc(NCCC[C@H]2CCCCO2)n1	-15
c1ccc(Oc2ccc(-c3csc4nc5ccccc5n34)cc2)cc1	5
Cc1cc(=O)n2ncc(C(=O)Nc3ccc(F)cc3F)c2[nH]1	10
CC(=O)N1c2c(C)cccc2[C@@H](C)CC1(C)C	16
COc1cc(C)sc1C(=O)NCc1csc(=O)[nH]1	-7
Cc1ccc(Nc2c(-c3cc4ccccc4cc3O)nc3ncccn23)cc1	6
FC(F)(F)c1nnc(NCc2cncs2)s1	-7
COc1ccc(-[n+]2c(-c3ccc(-c4ccccc4)cc3)cn3c2COCC3)cc1	60
COc1cc([C@@H]2C=C(c3ccc(Cl)cc3)Nc3ncnn32)ccc1OCc1ccc(Cl)cc1	4
